# esBAF inh – inhibitors of esBAF chromatin remodeling in mouse ES cells; Bmi1-luciferase knock-in reporter, 24 h; 100% = twice the neutral-well signal; reporter increase, % at 12.5 µM; actives 2% (n = 350,000); AID 602393; in the data active means activation above about 40%; inconclusive means no clear call, values can overlap the other calls;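 further: 0% = median of the plate's neutral control wells and 100% = double that signal; a rise in the Bmi1 reporter signal indicates esBAF inhibition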
# Wnt act – activators of Wnt/beta-catenin signaling; Wnt/beta-catenin reporter cell assay, activator, plate reader; activation, % at 9.35 µM; actives 1.2% (n = 300,000); in the data active means activation above about 30%, passing the limit was not always enough; inconclusive means no clear call, values can overlap the other calls;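 further: 0% = neutral control wells and 100% = positive control wells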
# MITF TRPM1 HTS – MITF TRPM1 promoter activation in melanoma cells. SK-MEL-5 TRPM1-promoter luciferase, 24 h; % of positive control, neutral wells = 0. activation, % at 12.5 µM. actives 0.75% (n = 300,000). AID 588334;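 active means mean activation of at least 80% with every replicate also reaching 80%; inconclusive means mean reaches 80% but some replicate falls short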;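 further: 0% = neutral control wells and 100% = parthenolide positive control wells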
# GAA850 FXN act – increases GAA850 frataxin promoter reporter activity | HEK293 lucGAA850 FXN promoter luciferase reporter, 24 h; percent of 10 µM SAHA response | activation, % at 6 µM | actives 0.56% (n = 360,000);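 active means activation above the average of all compounds screened plus 3 SD, cutoff fixed separately per campaign, cut at about 7.5% in these data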;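 further: 0% = DMSO wells and 100% = 10 µM SAHA wells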
# AHR activator – activates the human aryl hydrocarbon receptor; P35869; AHR-responsive luciferase reporter cells, luminescence; activation, % at 5 µM; actives 2.5% (n = 320,000); in the data active means activation above about 47%;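 further: 0% = vehicle wells and 100% = reference agonist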
# Active calls of the source: *; ? = inconclusive; nt = no result shown; ! = repeats disagree. A selection: hits, their analogues and other compounds. The true share with any hit is near 4.2%.
SMILES,esBAF inh,Wnt act,MITF TRPM1 HTS,GAA850 FXN act,AHR activator
Cc1ccc(-c2nc3cccnc3s2)cc1NS(=O)(=O)c1cccs1,24.1,3.1,nt,2.9,58.9*
Nc1c2c(nc3ccc(Br)cc13)N(C1CCCCC1)CC2,nt,nt,nt,nt,52.2*
CO[C@@H]1CN(C)C(=O)c2ccc(NC(=O)c3cccc(F)c3)cc2OC[C@H](C)N(C(C)=O)C[C@@H]1C,-1.5,nt,nt,nt,nt
COc1cc(NC(=O)C2CCCO2)c(OC)cc1NC(=O)c1ccccc1 (configuration not stated),10.9,nt,-2.4,-0.8,78.4*
O=C(Nc1ccccc1)[C@@H]1[C@@H](CO)[C@@H]2Cn3c(cccc3=O)[C@@H]2N1C(=O)C1CCC1,4.8,nt,nt,nt,nt
N#C/C(=C(\O)Cc1ccccc1)c1nc2ccccc2[nH]1,7.4,-1.0,nt,-0.9,50.3*
O=C(Nc1nc2ccccc2s1)NC1CCCCC1,nt,42.5*,86.2*,6.3,4.2
CN(C)c1ccc2c(c1)[C@@H]1C[C@H](CC(=O)N3CCc4ccccc4C3)O[C@@H](CO)[C@@H]1O2,9.2,nt,nt,nt,nt
C[C@@H]1CCCCO[C@H](CN(C)C(=O)Nc2cccc3ccccc23)[C@@H](C)CN([C@@H](C)CO)C(=O)c2cc(NC(=O)CCC(F)(F)F)ccc2O1,3.7,nt,nt,nt,nt
CCCCc1ccc(NC(=O)CC(C)C)cc1,47.8*,-9.6,61.9,3.4,-2.2
O=C(c1ccccc1F)N1C[C@@H]2[C@H](c3ccccc31)[C@@H](CO)N2C(=O)c1cccnc1,-3.0,nt,nt,nt,nt
C[C@H](CO)N1C[C@H](C)[C@@H](CN(C)C(=O)Nc2ccc3c(c2)OCO3)OCCCC[C@H](C)Oc2ccc(NC(=O)c3ccncc3)cc2C1=O,54.0*,nt,nt,nt,nt
CS(=O)(=O)N1[C@@H]2Cn3c(cccc3=O)[C@H]1[C@@H](C(=O)NCc1ccccc1)[C@@H]2CO,-2.2,nt,nt,nt,nt
COc1ccccc1NC(=O)c1c([N+](=O)[O-])cnn1C,-1.5,-0.7,-9.1,0.0,61.2*
CCCC(=O)Nc1ccc2c(c1)C(=O)N(C)C[C@H](OC)[C@@H](C)CN(Cc1ccc(-c3ccccn3)cc1)[C@H](C)CO2,-7.7,nt,nt,nt,nt
CN(C)C(=O)C[C@H]1C[C@H]2c3cc(NC(=O)C4CCC4)ccc3O[C@H]2[C@@H](CO)O1,-4.8,nt,nt,nt,nt
Cc1nc2cc(N3CCCCC3)c(NC(=O)c3cccnc3)cc2c(=O)n1Cc1ccccc1,1.3,-2.1,20.3,1.3,49.5*
CC1(C)Cc2c(sc(NC(=O)C(=O)N3CCCC3)c2C(N)=O)CO1,nt,-0.8,1.9,1.2,15.1
Cc1ccc(NC(=S)N2CCC(c3ccccc3)C2)c(Cl)c1 (configuration not stated),nt,42.1*,60.6,1.2,1.1
CO[C@@H]1CN(C)C(=O)c2ccc(NS(=O)(=O)c3cn(C)cn3)cc2OC[C@H](C)NC[C@H]1C,-3.5,nt,nt,nt,nt
CCOC(=O)Cc1csc(NC(=O)c2ccc(S(=O)(=O)N(CCOC)CCOC)cc2)n1,nt,37.2*,4.7,-0.8,2.2
CCOc1ccc(NC(=O)c2ccccc2OC)cc1,21.8,45.5*,11.6,3.1,40.7
CCOC(=O)c1nc(N/N=C/c2ccccc2)sc1Br,37.8,-1.9,nt,1.3,0.5
O=C(NC(=S)Nc1nc(-c2ccc(Br)cc2)cs1)c1ccco1,nt,1.5,1.9,-0.2,0.3
Cc1cccc(/C(N)=N/OC(=O)c2ccncc2)c1,11.5,34.3*,69.2,1.9,nt
SMILES,esBAF inh,Wnt act,MITF TRPM1 HTS,GAA850 FXN act,AHR activator
COCC#Cc1cnc2c(c1)C(=O)N([C@H](C)CO)C[C@@H](C)[C@H](CN(C)S(=O)(=O)c1ccccc1)O2,0.9,nt,nt,nt,nt
COc1cc(SC)ccc1C(=O)Nc1nccs1,-21.7,8.8,11.4,3.5,52.4*
Cc1cc(=O)c2ccccc2n1Cc1ccccc1,nt,-9.6,-22.3,-0.2,57.4*
O=C(Cn1cc2c(n1)CCCC2)Nc1cc(-c2cccc(Cl)c2)no1,50.6*,5.6,nt,2.1,-2.8
NNc1nc2c(F)cccc2s1,nt,22.3,5.3,-0.6,67.0*
Brc1ccc(-c2nc(N/N=C/c3cccnc3)c3ccccc3n2)cc1,nt,nt,20.7,-1.1,42.6
CC(C)NC(=O)Nc1cccc2c1O[C@@H](CN(C)Cc1ccncc1)[C@@H](C)CN([C@H](C)CO)C2=O,4.8,nt,nt,nt,nt
C[C@@H]1CN([C@H](C)CO)C(=O)Cc2cc(NC(=O)Nc3ccc(F)cc3)ccc2O[C@@H]1CN(C)S(=O)(=O)c1ccccc1,0.0,nt,nt,nt,nt
COCC(=O)Nc1ccccc1C(=O)Nc1ccc(OC)cc1,25.7,35.5*,48.1,1.5,-0.2
CCCNC(=O)C[C@@H]1C[C@H]2c3cc(NC(=O)Cc4ccncc4)ccc3O[C@H]2[C@@H](CO)O1,-4.6,nt,nt,nt,nt
CCOC(=O)Cc1csc(NC(=O)c2ccc(Br)s2)n1,nt,nt,nt,nt,7.9
O=C1CNC(=S)N1c1nc(-c2ccccc2)cs1,nt,50.3*,87.8*,3.3,18.4
O=C(Nc1ccccc1N1CCOCC1)c1cccc([N+](=O)[O-])c1,nt,nt,-6.1,0.9,66.6*
C[C@H]1CN([C@@H](C)CO)S(=O)(=O)c2ccc(-c3ccc(F)cc3)cc2O[C@H]1CN(C)S(C)(=O)=O,2.5,nt,nt,nt,nt
COc1ccc(OC)c(/C=N/NC(=O)c2cc3c(OC)c(OC)ccc3[nH]2)c1,nt,-1.4,4.4,-3.6,79.0*
COc1cccc(S(=O)(=O)Nc2ccc3c(c2)[C@H]2C[C@@H](CC(=O)N[C@@H](C)c4ccccc4)O[C@H](CO)[C@H]2O3)c1,10.6,nt,nt,nt,nt
COc1ccc(/C(C)=N/NC(=O)c2ccccc2OCc2ccccc2)c(OC)c1,49.7*,nt,45.1,0.7,19.5
O=C1c2cccc3cccc(c23)C(=O)N1Cc1ccccc1,nt,-4.1,-4.7,0.6,8.6
C[C@H]1CN([C@@H](C)CO)S(=O)(=O)c2ccc(-c3cncnc3)cc2O[C@H]1CN(C)C(=O)Cc1ccccc1,3.6,nt,nt,nt,nt
O=C(COc1ccccc1)Nc1nnc(C23CC4CC(CC(C4)C2)C3)s1,47.9*,23.5,nt,1.8,-0.7
COc1ccc(C)c2sc(NC(=O)C3CC3)nc12,2.7,-1.3,-7.1,-0.2,73.7*
O=C(Nc1cccc(F)c1)c1ccc(-c2ccccc2C(F)(F)F)o1,nt,16.1,nt,nt,nt
C[C@H]1CN([C@@H](C)CO)C(=O)c2cccc(NS(=O)(=O)c3ccc(F)cc3)c2O[C@H]1CN(C)Cc1ccc(C(F)(F)F)cc1,-5.2,nt,nt,nt,nt
O=C(C[C@H]1C[C@@H]2c3cc(NC(=O)C4CCOCC4)ccc3O[C@@H]2[C@H](CO)O1)NCc1cccc(F)c1,-1.6,nt,nt,nt,nt

# High-throughput results (PubChem)
